# Sm TGR block – S. mansoni TGR enzyme inhibition. Q962Y6. AID 485364. purified TGR, DTNB reduction, TNB absorbance 405 nm. 360,000 tested, 3% active. Potency, µM (titrated, usually from 114 µM), for inactives: at the top dose activity change, negative = inhibition, usual class: inhibitors; note: % is set by controls: 0 for no effect and ±100 for the full control effect; nearly all actives have a fitted effect of over 60% in size
#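 Kinetic colorimetric format: TGR-catalysed, NADPH-driven DTNB reduction monitored via TNB absorbance. Enzyme dispensed at 20 nM; compound exposure 15 min at room temperature before reaction start.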
# Pf growth 96h – P. falciparum growth inhibition at 96 hour, primary screen for plastid delayed-death inhibitors; 320,000 tested, 6.9% active; Potency, µM (doses to about 28.7 µM), without a hit: top-dose activity change, negative = inhibition, hits mostly inhibitors; AID 504834; P. falciparum luciferase reporter growth, 96 h; note: % is set by controls: 0 for no effect and ±100 for the full control effect
#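 Luminescence readout: decreased luciferase signal marks inhibited growth of reporter-expressing P. falciparum in infected red cells (2% hematocrit, 0.05% parasitemia final), exposed to compound two generations (96 h, 37 C, 5% CO2).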
# SARS PLpro yeast – inhibitors of SARS-CoV papain-like protease in yeast; S. cerevisiae expressing SARS-CoV PLpro, growth rescue; Potency, µM (top dose mostly 32.9 µM), without a hit: top-dose activity, positive = growth rescue, usual class: activators; 330,000 tested, 0.19% active; calls by dose curve; note: 0% is about no effect; nearly all actives have a fitted effect of over 55% in size
# AmpC inh no detg – blocks E. coli AmpC beta-lactamase in detergent-free assay | P00811 | AmpC nitrocefin hydrolysis, absorbance 480 nm, 0.0001% Triton | Potency, µM (highest dose often 57.1 µM), without a hit: top-dose activity change, negative = inhibition, most hits filed as inhibitors | 330,000 tested, 0.52% active | AID 485341;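 note: plate controls were no compound for no effect and no enzyme for full effect; nearly all actives have a fitted effect of over 20% in size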
# Target sequence (P00811 whole entry, looked up): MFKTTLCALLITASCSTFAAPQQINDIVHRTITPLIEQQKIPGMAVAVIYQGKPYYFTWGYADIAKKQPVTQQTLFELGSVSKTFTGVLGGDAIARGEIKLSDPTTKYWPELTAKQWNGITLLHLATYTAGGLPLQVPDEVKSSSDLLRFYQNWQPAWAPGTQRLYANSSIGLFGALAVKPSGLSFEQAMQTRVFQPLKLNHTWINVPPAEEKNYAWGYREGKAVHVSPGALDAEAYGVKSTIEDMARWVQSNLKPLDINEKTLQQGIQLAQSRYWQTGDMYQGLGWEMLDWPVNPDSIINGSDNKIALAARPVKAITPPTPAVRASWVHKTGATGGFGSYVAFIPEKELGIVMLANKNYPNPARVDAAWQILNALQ
#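 AmpC (5.3 nM in the dispensed reagent) in 20 mM phosphate pH 7.0 with 0.01% (detergent screen) or 0.0001% Triton X-100 was preincubated with compounds for 15 min at room temperature. Nitrocefin was then added from an 800 uM solution, and hydrolysis was followed at 480 nm.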
# Pf growth 48h – inhibits P. falciparum growth in the first generation, 48 h | P. falciparum luciferase growth in erythrocytes, 48 h | Potency, µM (top dose mostly 28.7 µM), for the others: at the top dose activity change, negative = inhibition, most hits filed as inhibitors | 310,000 tested, 5.9% active | AID 504832; note: % is set by controls: 0 for no effect and ±100 for the full control effect
#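 Luciferase-expressing P. falciparum in infected erythrocytes (2% hematocrit, 0.1% parasitemia final) in RPMI 1640/0.5% Albumax were exposed to compound for 48 hours at 37 C, 5% CO2; growth read as luminescence.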
# AmpC detergent – blocks E. coli AmpC beta-lactamase in detergent assay; P00811; AmpC hydrolysis of nitrocefin, absorbance 480 nm, 0.01% Triton; Potency, µM (highest dose often 114 µM), for the others: top-dose activity change, negative = inhibition, hits mostly inhibitors; 370,000 tested, 0.041% active;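 note: 0% = no-compound wells and -100% = no-enzyme wells; nearly all actives have a fitted effect of over 25% in size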
#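 AmpC (5.3 nM in the dispensed reagent) in 20 mM phosphate pH 7.0 with 0.01% (detergent screen) or 0.0001% Triton X-100 was preincubated with compounds for 15 min at room temperature. Nitrocefin was then added from an 800 uM solution, and hydrolysis was followed at 480 nm.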
# Active calls of the source: *; ? = inconclusive; . = not tested or not shown; [ ] = remark or other dose. In the library only some 12% were active in any assay of this set; here they are far more common. Unless noted, calls come from the whole dose curve; as a rule, active = well fitted curve in the direction sought with a large enough effect; inconclusive = small, poorly fitted or top-dose-only effect, or another doubt; inactive = no such curve, though single readings can be large; an effect the other way counts as inactive or inconclusive. Potency is the fitted concentration of half-maximal effect.
SMILES,Sm TGR block,Pf growth 96h,SARS PLpro yeast,AmpC inh no detg,Pf growth 48h,AmpC detergent
CNC(=O)OC(C)CNS(=O)(=O)c1ccc(C)cc1 (centres undefined),-17.1%,11.7µM*,2.2%,1.7%,11.4%,-18.3%
COc1ccc(CCNC(=O)C2CCCN(c3nc4c(C)cc(C)cc4s3)C2)cc1OC (centres undefined),1.3%,.,.,.,.,4.7%
C/C(CC(C)(C)C1CCCCC1)=N\NC(N)=S,0.0%,2.94µM*,-37.1%,-29.7%,.,?
CCCC[C@@H]1C[C@H]1[C@@H](NC(=O)c1cccs1)c1ccc(Cl)cc1,-8.6%,9.28µM*,-36.7%,?,?,?
Cc1noc(C)c1S(=O)(=O)NCCc1csc2nc(-c3ccc(Cl)cc3)nn12,6.7%,.,.,.,.,0.5%
CCn1c2ccccc2c2cc(NC(=O)COC(=O)c3ccc(O)cc3)ccc21,-0.5%,24.0%,-5.1%,?,-0.5%,-3.7%
Cc1cc([N+](=O)[O-])ccc1NC(=O)c1sc2ncn(CC(=O)N3CCOCC3)c(=O)c2c1C,-0.6%,14.7µM*,1.0%,2.1%,?,-7.5%
COc1cc(-c2c(C#N)c(N)nc3c2c(C)nn3-c2ccc(C)c(C)c2)cc(OC)c1OC,0.2%,-22.3%[5.75 µM],0.0%,68.7%,4.65µM*,-12.5%
CC(C)CNc1nc(NC(C)(C)C)nc(Oc2ccc(=O)n(-c3ccccc3)n2)n1,9.7%,.,.,.,.,9.8%
Cc1ncc([N+](=O)[O-])n1CCOC(=O)NC(Nc1ccc(F)cc1)C(Cl)(Cl)Cl (centres undefined),-25.3%,6.57µM*,-0.9%,9.9%,8.28µM*,-10.8%
O=c1[nH]c(C2CCN(S(=O)(=O)c3ccccc3F)CC2)nc2c1nnn2Cc1ccc(F)cc1,-8.5%,4.9%,9.2%,15.4%,-15.8%,-6.5%
CCN1CCN(C(=O)c2cnn(-c3ccc(F)cc3)c2-n2cccc2)CC1,7.5%,.,.,.,.,19.5%
O=C(COC(=O)C1CC(=O)N(Cc2ccco2)C1)c1ccc(OC(=O)c2ccco2)cc1 (centres undefined),11.2µM*,.,-9.2%,77.6%,-5.0%,?
O=c1c2c(nc3cc(-c4ccccc4Cl)[nH]n13)CCS2,.,-28.1%,0.0%,-48.8%,-56.0%,0.1%
O=C(c1ccccc1F)N1CCN(S(=O)(=O)c2ccc3c(c2)OCCO3)CC1,4.6%,9.28µM*,4.4%,11.5%,.,?
CCC(=O)N1CCc2cc(Br)cc(S(=O)(=O)CCC(=O)NCc3ccco3)c21,?,.,-7.2%,-11.7%,8.28µM*,-2.4%
O=C(N/N=C/c1cc(Br)ccc1OC(=O)c1ccc(Br)cc1)c1ccncc1,0.2%,15.5%,-2.7%,-24.1%,1.65µM*,-2.9%
NS(=O)(=O)c1cccc(NC(=O)COC(=O)C2CCCCC2)c1,-1.0%,33.5%,6.8%,-22.8%,11.8%,-6.8%
COc1ccc(-c2cc(-c3ccco3)[nH]c(=O)c2C#N)cc1,3.16µM*,-7.0%,2.9%,-36.4%,3.8%,-11.2%
CCn1cc(C=C2C(=O)NC(=O)NC2=O)c2ccccc21,?,11.2%,1.7%,-1.2%,-7.3%,-7.4%
COc1ccc(CN(C)C(C)C(=O)Nc2ccc(S(=O)(=O)N3CCCCC3)cc2)cc1F (centres undefined),2.3%,?,-0.8%,-31.8%,10.4µM*,-4.2%
COc1ccc(/C=C2\CCCC(C(=O)C(F)(F)F)=C2O)cc1OC,31.6µM*,?,-5.2%,1.0%,0.0%,1.2%
COc1cc(C(=O)NCC(c2cccnc2)N2CCN(C)CC2)cc(OC)c1OC (centres undefined),-5.9%,-8.3%,-3.8%,-12.9%,-2.2%,?
CCN1CCN(C(C)CCc2ccccc2)CC1 (centres undefined),14.3%,32.0%,2.3%,-13.3%,15.2%,-8.1%
CCOc1cc(N2CCOCC2)c(OCC)cc1NC(=O)CN1CCN(Cc2ccc3c(c2)OCO3)CC1,-2.1%,?,0.6%,-16.0%,?,-4.2%
SMILES,Sm TGR block,Pf growth 96h,SARS PLpro yeast,AmpC inh no detg,Pf growth 48h,AmpC detergent
COc1ccc(CCNC(=O)c2c(C)nn(-c3ccc(F)cc3)c2-n2cccc2)c(OC)c1OC,9.0%,.,.,.,.,-0.3%
COc1ccc(-n2c(C)cc(/C=C(\C#N)C(=O)NCc3ccco3)c2C)cc1,-7.1%,?,-2.1%,-20.6%,4.65µM*,-16.6%
CC1CCN(c2nc3ccccc3nc2C(C#N)C(=O)NC2CCCCC2)CC1 (centres undefined),-2.0%,8.0%[5.75 µM],2.6%,-19.0%,-6.6%,?
Cn1c(=O)c2c(nc(CN3CCN(C(=O)c4ccco4)CC3)n2CCCc2ccccc2)n(C)c1=O,?,7.38µM*,-2.8%,153.5%,.,-16.4%
CN(C(=S)Nc1ccccc1)c1ccccc1,-31.0%,-3.4%,2.6%,-0.1%,6.3%,?
COc1ccccc1C(=O)n1nc(-c2ccco2)nc1SC,14.1µM*,-17.6%,-5.8%,-18.6%,9.9%,2.9%
O=c1[nH]c(C2CCCN(S(=O)(=O)c3ccccc3Cl)C2)nc2c1nnn2Cc1ccc2c(c1)OCCO2 (centres undefined),7.9%,13.1µM*,4.5%,-31.7%,?,0.6%
COc1cccc(NC(=O)C(Sc2nnc(Nc3ccccc3C)s2)c2ccccc2)c1 (centres undefined),-0.2%,6.57µM*,15.6%,-25.7%,?,0.8%
CCOc1ccc(CNC(=O)C2CCN(S(=O)(=O)N3CCCCC3)CC2)cc1,-4.4%,.,.,.,.,-0.8%
O=C1NC2CCc3nc4ccccc4c(=O)n3C2=Nc2ccccc21 (centres undefined),-22.2%,11.7µM*,1.3%,1.4%,28.1%,-8.0%
COCCCNc1nc2c(S(=O)(=O)c3ccc(C)c(C)c3)nnn2c2ccc(Cl)cc12,1.9%,.,.,.,.,20.7%
CCCCN(C)CCCNC(=O)c1cn(C)c2ccc(S(=O)(=O)N(C)C3CCCCC3)cc2c1=O,5.2%,4.7%,1.9%,14.9%,?,2.6%
CCOC(=O)c1c(/N=C/C2=C(O)CC(C)(C)CC2=O)sc(C)c1C,-5.5%,1.1%,-1.5%,-10.3%,7.2%,-12.6%
Cc1nc(Sc2nnnn2C)c2c3c(sc2n1)CCC3,-4.8%[11.4 µM],66.4%,3.3%,-14.3%,.,?
CCOc1ccc(-c2cc(C(=O)NCCCOC)c3c(-c4ccc(CC)cc4)[nH]nc3n2)cc1,6.9%,.,.,.,.,0.2%
O=c1c(Cl)c(Cl)cnn1Cc1nnc(-c2ccccc2Br)o1,6.31µM*,-5.1%,-11.3%,-39.7%,5.1%,?
